Inconclusive results are not listed. Calls of active or inactive are those of the source. Rule for the calls: active = hit-call score of the fitted dose curve at least 0.9, where 1 is the maximum; inconclusive = response in the unintended direction; inactive = score below 0.9.

Chain of bovine Estrogen Receptor (ER), ESR1 (gene 407238) (P49884 whole entry, looked up): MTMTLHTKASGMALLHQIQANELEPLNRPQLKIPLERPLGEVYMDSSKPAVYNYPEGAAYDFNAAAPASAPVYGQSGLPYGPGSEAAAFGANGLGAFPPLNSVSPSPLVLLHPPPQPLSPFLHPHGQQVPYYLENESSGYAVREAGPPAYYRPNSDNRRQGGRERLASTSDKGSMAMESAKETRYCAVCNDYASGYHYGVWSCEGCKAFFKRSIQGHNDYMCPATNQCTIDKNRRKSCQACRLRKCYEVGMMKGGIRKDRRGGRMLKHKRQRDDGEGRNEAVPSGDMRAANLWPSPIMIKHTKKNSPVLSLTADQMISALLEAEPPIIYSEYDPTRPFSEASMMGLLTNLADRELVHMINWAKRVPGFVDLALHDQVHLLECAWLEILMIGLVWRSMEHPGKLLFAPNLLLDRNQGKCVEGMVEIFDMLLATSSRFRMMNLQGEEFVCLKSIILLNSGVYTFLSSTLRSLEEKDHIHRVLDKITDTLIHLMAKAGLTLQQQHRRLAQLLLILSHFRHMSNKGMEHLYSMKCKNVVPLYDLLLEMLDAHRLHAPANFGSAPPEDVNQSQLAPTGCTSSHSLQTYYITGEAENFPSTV

The experiment concerns the target bovine Estrogen Receptor (ER), ESR1 (gene 407238) (UniProt P49884). Description: NVS_NR_bER: NovaScreen (NVS) Nuclear Receptor Binding Assay for bovine Estrogen Receptor (ER) (AID 2283345).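 Note: actives lower the bound radioligand count which means they displace the ER ligand.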 As for the experimental part:
NVS_NR_bER is a biochemical, single-readout assay that uses extracted gene-proteins from Bovine uterine membranes in a tissue-based cell-free assay. Measurements were taken 18 hours after chemical dosing in a 96-well plate.NVS_NR_bER is one of one assay component(s) measured or calculated from the NVS_NR_bER assay. It is designed to make measurements of radioligand binding, a form of binding reporter, as detected with scintillation counting signals by Lysate-based radiodetection technology.Data from the assay component NVS_NR_bER was analyzed into 1 assay endpoint. This assay endpoint, NVS_NR_bER, was analyzed in the positive analysis fitting direction relative to DMSO as the negative control and baseline of activity. Using a type of binding reporter, loss-of-signal activity can be used to understand changes in the binding as they relate to the gene ESR1. Furthermore, this assay endpoint can be referred to as a primary readout, because the performed assay has only produced 1 assay endpoint. To generalize the intended target to other relatable targets, this assay endpoint is annotated to the nuclear receptor intended target family, where the subfamily is steroidal.
Binding assays used specific radioligands (tritiated, iodinated) with non-radioactive competitive displacement ligands in agonist or antagonist protocols (as indicated) and various reference compounds and inhibitors to titrate specific binding to receptors and transporters. Most enzyme assays (CYPs, kinases, phosphatases, proteases, HDACs) used recombinant protein and specific substrates (fluorescence mostly, some colorimetric and radioactive) and inhibitors, followed by a biochemical separation of substrate and product. All assays for the biochemical HTS were initially run in duplicate at a single concentration (10 uM for CYP450 assays and 25 uM for all others). […] Each assay was run with positive and negative controls, and concurrent controls on every plate. The follow-up (secondary) screen tested active chemical-pairs in concentration series, as well as a few additional assays not tested in the primary screen, some selected negative inactives, and several cases re-run in the concentration series for confirmatory purposes.
Consider `Cc1cccc(O)c1`, for which the call was inactive. With `CC(=O)C1C(=O)C=C(C)OC1=O` (configuration not stated), the call was inactive. As for `O=C(Nc1cccc(Cl)c1)OCC#CCCl`, the result was inactive. For the compound `O=C1OC2(c3ccc(O)cc3Oc3cc(O)ccc32)c2ccccc21`, the AC50 was 15.8 µM (active). Regarding `CCOCC(C)O` (configuration not stated), the outcome was inactive.

Consider `CCCCCCCCOC(=O)c1ccc(O)cc1`, for which the outcome was inactive. As to `CN(C)CCC=C1c2ccccc2CCc2ccccc21`, the call was inactive. Take `CCCCCCOc1ccc(O)cc1`: the compound was called inactive. Still for that read-out and setting: the result for `C[C@H](CCC(=O)O)[C@H]1CC[C@H]2[C@@H]3CC[C@@H]4C[C@H](O)CC[C@]4(C)[C@H]3CC[C@]12C` reads “inactive”. The same measure, in the same setting: in the case of `CC1(C)CC(=O)CC(C)(C)N1` it was “inactive”. On the same count and under the same terms, in the case of `CC(=O)OC(C)(C)C1CC=C(C)CC1` (configuration not stated) it was “inactive”. With `Cc1cc(O)c2c(c1)C(=O)c1cc(O)cc(O)c1C2=O`, the compound was classed as inactive. On the same count and under the same terms, in the case of `CC(O)CN` (configuration not stated) it was “inactive”. As to `CCC(C)(C)C1CCC(=O)CC1`, the AC50 was 4.52 µM (active). Take `CCC(=O)OC(C)(C)C1CC=C(C)CC1` (configuration not stated): the compound was called inactive. On the same count and under the same terms, in the case of `COc1ccccc1O` it was “inactive”; in that of `CC/C=C\CCOC(C)OCC` (configuration not stated), “inactive”; in that of `CCC(C)(C)c1cc(O)c(C(C)(C)CC)cc1O`, “inactive”. On the same count and under the same terms, the result for `CC/C=C\CCCCCCCCCCOC(C)=O` reads “inactive”; that for `C=CC(=O)OCC(CO)(COC(=O)C=C)COC(=O)C=C`, “inactive”. Same read-out and setting: the result for `CCCCCCCCCOS(=O)(=O)O` reads “inactive”; that for `CC(=O)CC(=O)N(C)C`, “inactive”; that for `O=S1(=O)CC(Cl)(Cl)C(Cl)(Cl)C1`, “inactive”. For the compound `CCCCCCCCCCCCOCCOS(=O)(=O)O`, the compound was called inactive. On the same count and under the same terms, the result for `CC(C)(CO)CO` reads “inactive”. Same read-out and setting: in the case of `CCCCCC(=O)O[C@]1(C(C)=O)CC[C@H]2[C@@H]3CCC4=CC(=O)CC[C@]4(C)[C@H]3CC[C@@]21C` it was “inactive”. On to `CC(C)(C)c1ccc(S)cc1`, for which the AC50 was 0.551 µM (active).

The values are drawn from PubChem BioAssay (EPA / NIEHS).
